Screening results from PubChem.
Shown are actives, neighbours in structure and some others; about 7.3% of the full set was active somewhere.
HCMV antiviral: blocks human cytomegalovirus replication | hit rate 4.5% among 410,000 | HFF cells, HCMV-luciferase reporter, 72 h; hits give low values | activity change, negative = inhibition, % at 57.5 µM; in the data active = activity change below about -60%; inconclusive = no clear call, values can overlap the other calls; inactive = above about -39%
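Compounds were evaluated in HFFs infected with an HCMV luciferase reporter virus (MOI 1 PFU/cell). Luciferase in lysates collected 72 h post infection served as the replication measure.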
Vaccinia mCherry: inhibitors of vaccinia virus infection (mCherry reporter signal) | AID 720579 | hit rate 0.63% among 310,000 | Potency, µM (top dose mostly 36.5 µM), hits mostly inhibitors | Vaccinia virus mCherry reporter infection, fluorescence; calls by dose curve; tested in A549 cells; note: nearly all actives have a fitted effect of over 35% in size
Vaccinia Venus: inhibitors of vaccinia virus (Venus reporter) | Vaccinia virus Venus reporter expression, fluorescence | Potency, µM (titrated, usually from 36.5 µM), actives largely listed as inhibitors | hit rate 0.46% among 330,000; calls by dose curve; tested in A549 cells; note: nearly all actives have a fitted effect of over 30% in size
FMDV inh: foot and mouth disease virus antiviral activity | hit rate 1.2% among 410,000 | Potency, µM (titrated, usually from 57.9 µM), actives largely listed as inhibitors | FMDV antiviral cell-based qHTS; calls by dose curve; tested in HEK293T cells; note: read-out not given here; nearly all actives have a fitted effect of over 45% in size
HCV inh: inhibitors of hepatitis C virus infection | Huh7.5.1 HCVcc-Cre infection, luciferase reporter, 44 h | Potency, µM (series often up to 41.8 µM), most hits filed as inhibitors | hit rate 3.4% among 340,000 | AID 651820; active = well fitted inhibition curve with a large enough effect; inconclusive = small, poorly fitted or top-dose-only effect, or another doubt; inactive = no such curve, though single readings can be large or run the other way
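Whole-lifecycle infectious HCVcc-Cre system; cells 1,000/well, compound then virus (~0.5 moi) added 4 h after plating, 44 h culture. Luciferase read 15 sec following 15 min substrate incubation, room temp.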
A number is an active result; – = inactive; ? = inconclusive; · = no result shown; + = active, no number; ! = repeats disagree; [ ] = dose if it differs, or a comment.

SMILES	HCMV antiviral	Vaccinia mCherry	Vaccinia Venus	FMDV inh	HCV inh
O=C1/C(=C\c2cccs2)N=C(c2cccs2)N1Nc1ccccc1	-78	–	–	·	?
C/C(=C1/C=Nc2ccccc21)c1ccc(N(C)C)cc1	·	–	–	·	·
CCN(c1ccccc1)c1nc(=O)c2cccnc2s1	–	·	·	–	–
CCN(CC)c1ccc(/C=N/Nc2nc(C)cc(=O)[nH]2)c(O)c1	-98.5	0.891µM	?	–	3.98µM
CC(=O)Nc1ccc(NC(=O)CN2C(=O)CC(c3ccco3)Sc3ccccc32)cc1 (stereo unspecified)	-105.1	–	–	–	·
COc1cccc(C(=O)N(c2ccc(OC)cc2OC)C2C=CS(=O)(=O)C2)c1 (stereo unspecified)	–	?	–	·	–
CC(=O)Nc1ccc(NC(=O)C(C)Oc2ccccc2F)cc1 (stereo unspecified)	–	·	·	–	–
Cc1nc2c(=O)n(C)c(=O)n(C)c2nc1Cl	-103	?	–	?	14µM
O=C(NC(Nc1nc2ccc([N+](=O)[O-])cc2s1)(C(F)(F)F)C(F)(F)F)c1ccccc1Cl	?	·	·	2.5µM	0.56µM
CCC1CCCCN1C(=O)CSc1n[nH]c(-c2ccccc2Cl)n1 (stereo unspecified)	–	–	–	–	·
Cc1ccc2c(c1)C(=O)C(=O)N2Cc1ccc(OCCC(C)C)cc1	-95	–	–	–	·
N#Cc1cccc(NC(=S)Nc2ccccc2)c1	-67.8	–	–	–	–
COc1cc2c(cc1OC)C(COc1ccc(F)cc1)NCC2 (stereo unspecified)	?	·	·	–	–
COc1ccc(C(=O)N2CCCCCC2)cc1OC1CCN(C(C)=O)CC1	-78.3	–	–	–	·
CCn1c(=O)cc(C(=O)OC)sc1=Nc1ccc(F)c(F)c1	–	?	–	32µM	13µM
S=C(NCCSCc1ccc(Cl)c(Cl)c1)Nc1ccccc1	–	–	–	–	–
COc1ccc2c(c1)c1c(c(=O)n(-c3cc(Cl)ccc3C)c(=O)n1CC(=O)N1CCCC1)n2C	–	–	–	–	·
COc1cc(C(=O)OCCc2cc3ccccc3c(=O)o2)cc(OC)c1OC	–	–	–	?	3.5µM
O=C(NNC(=O)c1ccccc1OCc1ccccc1)c1ccccc1F	–	–	–	–	–
Cc1oc(-c2cccc(Cl)c2)nc1CN1CCCC(C(=O)NCCc2ccc(Cl)cc2)C1 (stereo unspecified)	–	?	–	?	·
CC(=O)NC(=C(Cl)Cl)S(=O)(=O)c1ccccc1	-99	7.9µM	8.9µM	22µM	?
COCCNC(=O)c1cccc(OC2CCN(Cc3ccc(OC(F)F)cc3)CC2)c1	–	–	–	?	7.08µM
CN1C2CCC1C(C(=O)Oc1ccccc1)C(c1ccc(Cl)cc1)C2 (stereo unspecified)	-77	·	·	·	·
CCOC(=O)c1cc(OCc2csc(-c3ccccc3)n2)cc(C(=O)OCC)c1	·	–	–	·	·
CC1CCc2onc(C(=O)N3CCN(c4ccc(F)cc4)CC3)c2C1 (stereo unspecified)	–	–	–	–	·
SMILES	HCMV antiviral	Vaccinia mCherry	Vaccinia Venus	FMDV inh	HCV inh
COCCN1Cc2cc(C(=O)OC)c3c(c2C1=O)c1cc(F)ccc1n3C(=O)c1ccccc1	–	·	·	·	·
CCCCOC(=O)c1ccc(OC(=O)c2sc3ncn(Cc4ccccc4Cl)c(=O)c3c2C)cc1	–	–	–	–	·
CCOc1ccccc1CNC(=O)c1ccc2nc(N3CCC(C)CC3)sc2c1	–	–	–	?	·
CNCCCCOc1ccccc1-c1ccccc1	?	–	?	–	12.6µM
Cc1ccc(NS(=O)(=O)c2ccc(C(=O)N3CCN(c4ccccn4)CC3)cc2)cc1	?	·	–	18µM	?
CCCn1cc(S(=O)(=O)c2ccc(C)c(C)c2)c(=O)c2cc(F)c(N3CCC(C)CC3)cc21	–	–	–	–	·
CC1=C(n2c(=O)c(-c3ccccc3)nc3ccccc32)C(=O)Nc2ccccc2N1	–	·	·	·	·
OCCCNc1ncnc2scc(-c3ccc(Cl)cc3)c12	-80	?	–	?	–
Nc1ccc(Cc2ccc(N)cc2)cc1	–	–	–	–	–
COc1ccc(N2CCN(S(=O)(=O)c3ccc(OC)c(C(=O)N4CCCCC4)c3)CC2)cc1	–	–	–	–	13µM
Cc1ccc(C(=O)Nc2ncc(Cc3ccc(SC(F)F)cc3)s2)cc1	-63	–	?	–	10µM
COc1ccc(C(=O)Nc2ccc(C(=O)OCC(=O)c3ccccc3)cc2)cc1	–	–	–	–	–
COc1cc2nc(N3CCCCC3)nc(NC3CC3)c2cc1OC	·	–	–	·	·
Nc1nc(Cl)nc(N(c2ccccc2)c2ccccc2)n1	–	–	–	–	–
COc1cccc(CNCCc2c[nH]c3ccccc23)c1OCc1ccc(F)cc1	–	?	?	?	?
O=C(Nc1ccc(Nc2ccccc2)cc1)c1ccco1	-64	–	–	–	?
Cc1ncc([N+](=O)[O-])n1CCO	–	–	–	–	–
COc1ccc(OC)c(CCNC(=O)CS(=O)(=O)Cc2nc(-c3ccc(C)cc3)oc2C)c1	–	·	·	–	3.55µM
O=C(NCCn1cc(SCc2ccc(C(F)(F)F)cc2)c2ccccc21)c1ccccc1F	–	–	–	?	·
N#Cc1nc(-c2cccc3ccccc23)oc1NCC1CCCO1 (stereo unspecified)	-67	–	–	–	?
CCCOC(=O)c1ccc(NC(=O)c2ccccc2[N+](=O)[O-])cc1	-100	·	·	–	?
O=C(NC1CCCC1)C1C(c2ccc(C(F)(F)F)cc2)=Nc2ccccc2N1C(=O)c1cc2ccccc2[nH]1 (stereo unspecified)	–	–	–	–	·
CN(C)CCN(Cc1ccco1)C(=O)c1cc2c(s1)-c1ccccc1OC2	?	–[7.34 µM]	–[7.34 µM]	–	·
Cc1cc(Sc2nc(N)ncc2[N+](=O)[O-])ncn1	-99.2	–	–	?	?
O=C(N=c1ccn(-c2nc3ccccc3nc2NS(=O)(=O)c2ccccc2)cc1)c1cccs1	–	–	–	–	–
SMILES	HCMV antiviral	Vaccinia mCherry	Vaccinia Venus	FMDV inh	HCV inh
Cc1ccc(-c2cc(C(=O)NCCCN3CCOCC3)c3ccccc3n2)cc1C	-92	–	–	–	?
NS(=O)(=O)c1ccc(NC(=O)c2csnn2)cc1	–	–	–	–	·
Oc1cccc2c(CC(O)c3c[nH]c4ccccc34)ccnc12 (stereo unspecified)	·	–	?	·	·
CCOc1ccc(NS(=O)(=O)c2cccc(C(=O)N3CCN(C/C=C/c4ccccc4)CC3)c2)cc1	?	–	?	28µM	?
COc1ccc(/C=C/C(=O)C(C(N)=O)=C2SCCS2)cc1	-101	?	–	–	–
Cc1cc(=O)c2cc(Br)ccc2n1CC(=O)NCc1ccccc1	–	·	·	–	12.6µM
CCc1ccc(CNC(=O)CCCn2c(=O)c3cccn3c3cccnc32)cc1	–	·	·	–	10µM
